High-throughput results as filed in PubChem BioAssay.
A selection follows.
aSyn 5UTR act = Activators via SNCA 5'UTR binding, MLPCN. alpha-synuclein 5'UTR reporter, activators screen. activity score, % (tested at 7.5 µM), hits read low. hit rate 7.1% among 300,000. AID 1814, 2009; in the data active means activity score below about -60%
Active calls of the source: *.

SMILES | aSyn 5UTR act
COc1ccccc1CNC(=O)CCCc1ccccc1 | -68.5*
COc1cccc(N2CCN(C(=O)c3ccc4nc(N5CCCCC5)sc4c3)CC2)c1 | -153.0*
O=C(Nc1ccc(Cl)cc1)c1ccc(-c2ccccn2)s1 | -170.1*
O=C(c1ccc(COc2ccc3c(c2)CCC3)o1)N1CCN(c2ccccc2)CC1 | -72.6*
COc1ccc2nc(NC(=O)c3ccc(NS(=O)(=O)c4cccs4)cc3)sc2c1 | -66.9*
COC(=O)Oc1ccc(/C=C/C(=O)OC(C)C)cc1OC(=O)OC | -127.3*
COc1ccc2cc(-c3ccccc3)ncc2c1 | -64.9*
CC(C)c1cc(C(=O)NCCc2ccccc2)no1 | -200.7*
Cc1ccc(C(=O)Nc2nc(C)c(C(=O)N(C)C)s2)o1 | -76.8*
C/C(=N/NC(=O)c1ccoc1C)c1ccc(N2CCOCC2)cc1 | -131.0*
C=CCSC1=NNC(c2ccc(C(C)(C)C)cc2)=NN1 | -89.5*
COc1ccc(C(=O)Nc2ccc(Cl)c(Cl)c2)c(OC)n1 | -104.5*
COc1ccc(Nc2n[nH]c(C)c2[N+](=O)[O-])cc1 | -102.4*
OC1c2cc(Br)ccc2N=C2CCCN21 (stereo unspecified) | -87.6*
Cc1ccc2c(COC(=O)c3ccccc3Br)cc(=O)oc2c1 | -179.1*
CN(C(=O)c1ccc2c(c1)OCO2)C1CCCCC1 | -82.0*
O=C(Nc1nc(-c2ccccc2)cs1)c1ccco1 | -98.2*
Cc1ccc(S(=O)(=O)/N=C(/NC(=S)Nc2ccccc2)c2ccccc2)cc1 | -126.4*
CC(C)CC(=O)NC(=S)Nc1ccc(Cl)cn1 | -67.9*
CC(C)(C)c1ccc(C(=O)NCC(=O)OCC(=O)Nc2nc(-c3ccc(F)cc3)cs2)cc1 | -174.9*
CSc1ccccc1OCc1cc(C(=O)N[C@H]2CCCCNC2=O)no1 | -83.1*
CCOc1ccc(-c2nnc(-c3ccc(OC)cc3)o2)cc1 | -76.1*
CC(=O)c1ccc(Oc2ccc(C(C)=O)cc2)cc1 | -95.8*
CC(OC(=O)CNC(=O)c1ccccc1F)C(=O)Nc1nc(-c2ccccc2)cs1 (stereo unspecified) | -104.2*
COc1cc(NC(=O)c2csc3c2CCCC3)ncn1 | -152.9*
SMILES | aSyn 5UTR act
CN1CCN(/N=C/c2ccc(Cl)c(Cl)c2)CC1 | -144.7*
Cc1c(C(=O)N/N=C/c2ccc(Cl)cc2)[nH]c2ccc(Cl)cc12 | -122.3*
Brc1ccc(NC2=Nc3ccccc3CC2)cc1 | -172.0*
CC1(c2ccc(NC(=O)c3ccccc3F)cc2)CC1(Cl)Cl (stereo unspecified) | -195.0*
CCC(C)Nc1nc(N)c([N+](=O)[O-])c(Nc2ccccc2OC)n1 (stereo unspecified) | 60.0
CCOc1ccc(NC(=O)COc2ccccc2)c([N+](=O)[O-])c1 | -217.6*
Cc1ccc(-c2ccnc3c(Cl)c(C)nn23)cc1 | 68.7
COc1ccc(CC(=O)Nc2cc3oc4ccccc4c3cc2OC)cc1 | -161.5*
Cc1cc(C)c2c(N)c(C(=O)N/N=C/c3cccnc3)sc2n1 | -128.3*
S=C(Nc1ccc(OCc2ccccc2)cc1)Nc1cccc(Cl)c1Cl | -102.1*
Oc1ccccc1/C=N/NC(=S)NC1CC2CCC1C2 (stereo unspecified) | -83.0*
Nc1ccccc1C(=O)/C=C/c1ccc2c(c1)OCO2 | -340.3*
COc1cc(-c2noc(C)c2/C=C/c2cccc([N+](=O)[O-])c2)cc(OC)c1OC | 69.2
Oc1ccc(COCc2ccccc2)c2cccnc12 | 51.0
COc1cccc(Nc2nc(-c3sc(C)nc3C)cs2)c1 | -103.2*
O=C(NCc1ccccc1)c1cc(-c2cccs2)on1 | -95.3*
Fc1ccc(-n2nnc(-c3cccnc3)n2)cc1 | -89.2*
Brc1ccccc1OCCOc1cccc2cccnc12 | -72.2*
O=C(Nc1ccccc1)Nc1ccccn1 | -125.7*
CCc1cccc(NC(=O)c2ccc3c(=O)n4c(nc3c2)CCCCC4)c1 | -127.4*
CN(C)C=Nc1ncc2c([nH]c3ccccc32)c1C#N | -112.6*
FC(F)(F)c1nnc2c(Sc3ccccc3)nc3ccccc3n12 | -102.7*
CCOc1ccc2oc(C(=O)NC(C)(C)CC)c(C)c2c1 | -117.5*
COCCCNC(=O)C1CCN(C(=O)c2oc3cc4sc(N(C)C)nc4cc3c2C)CC1 | -93.0*
O=C(Nc1ccc(-c2nc3ccccc3[nH]2)cc1)c1ccco1 | -133.4*
SMILES | aSyn 5UTR act
Cc1ccc2nsnc2c1NC(=O)c1ccc([N+](=O)[O-])o1 | -173.5*
CCc1nnc(NC(=O)c2csc3c2CCC(C)C3)s1 (stereo unspecified) | -67.4*
N/C(=N\N=C\c1ccc(O)cc1)c1nonc1N | -181.7*
O=C(O)c1cccc(NC(=S)N/N=C/c2cccc(O)c2)c1 | 57.7
Cc1occc1C(=O)NCCc1ccc(Cl)cc1 | -124.6*
O=C(Nc1ccc(-c2noc(-c3ccccc3F)n2)cc1)c1cccs1 | -76.7*
COCCCN(C(C)=O)c1nc(-c2ccccc2)cs1 | -145.9*
